Results taken from PubChem BioAssay AID1159580 (chemical genetic matrix, 2015).
The campaign covered roughly 5,500 compounds. About 2,000 (36%) were called active. Not shown: some 18% with an inconclusive outcome. Rule as the data show it: active = normalized growth mostly below about 0.91 (no sharp cut-off); inconclusive = no clear call, values can overlap the other calls; inactive = mostly above about 0.92. The list shows a part of the results.

Test: chemical genetic growth profiling, strain panel (AID 1159580);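 also: tested at 20 µM; growth read once vehicle control cultures reached saturation at 30 °C; 1 = growth at the plate median or of vehicle wells; lower values mean less growth of the strain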
Conditions: growth OD

Measured: normalized growth

COc1cc2nc(-c3cccs3)oc(=O)c2cc1OC
inactive: S. cerevisiae deletion strains, locus YAL013W, strain DEP1, stronger effect = lower value 0.984 | S. cerevisiae deletion strains, locus YBR229C, strain ROT2, stronger effect = lower value 0.984 | S. cerevisiae deletion strains, locus YDL101C, strain DUN1, stronger effect = lower value 0.987 | S. cerevisiae deletion strains, locus YDR150W, strain NUM1, stronger effect = lower value 0.908 | S. cerevisiae deletion strains, locus YEL061C, strain CIN8, stronger effect = lower value 0.981 | S. cerevisiae deletion strains, locus YGR078C, strain PAC10, stronger effect = lower value 0.987 | S. cerevisiae deletion strains, locus YGR229C, strain SMI1, stronger effect = lower value 1 | S. cerevisiae deletion strains, locus YHR030C, strain SLT2, stronger effect = lower value 0.864 | S. cerevisiae deletion strains, locus YHR087W, strain rtc3, stronger effect = lower value 0.985 | S. cerevisiae deletion strains, locus YJL187C, strain SWE1, stronger effect = lower value 0.999 | S. cerevisiae deletion strains, locus YJR043C, strain POL32, stronger effect = lower value 0.978 | S. cerevisiae deletion strains, locus YJR075W, strain HOC1, stronger effect = lower value 0.971 | S. cerevisiae deletion strains, locus YLR039C, strain RIC1, stronger effect = lower value 0.999 | S. cerevisiae deletion strains, locus YLR058C, strain SHM2 (second series), stronger effect = lower value 0.994 | S. cerevisiae deletion strains, locus YLR085C, strain ARP6, stronger effect = lower value 0.936 | S. cerevisiae deletion strains, locus YLR262C, strain YPT6, stronger effect = lower value 1.01 | S. cerevisiae deletion strains, locus YML094W, strain GIM5, stronger effect = lower value 0.978 | S. cerevisiae deletion strains, locus YMR219W, strain ESC1, stronger effect = lower value 0.994 | S. cerevisiae deletion strains, locus YMR263W, strain SAP30, stronger effect = lower value 0.9 | S. cerevisiae deletion strains, locus YMR307W, strain GAS1, stronger effect = lower value 0.945 | S. cerevisiae deletion strains, locus YNL153C, strain GIM3, stronger effect = lower value 0.971 | S. cerevisiae deletion strains, locus YNL298W, strain CLA4 (second series), stronger effect = lower value 0.993 | S. cerevisiae deletion strains, locus YNL322C, strain KRE1, stronger effect = lower value 0.984 | S. cerevisiae deletion strains, locus YNR030W, strain Alg12, stronger effect = lower value 0.983 | S. cerevisiae deletion strains, locus YPL055C, strain LGE1, stronger effect = lower value 1.11 | S. cerevisiae deletion strains, locus YPL241C, strain CIN2, stronger effect = lower value 0.976 | S. cerevisiae deletion strains, locus YPR135W, strain CTF4, stronger effect = lower value 0.879 | S. cerevisiae strains, strain wild type, stronger effect = lower value 1
